Growth data for eight molecules are collected here from PubChem BioAssay (NCI).

Holding throughout (experiment): NCI-60 one-dose screen, 48 h (100 = growth as untreated, 0 = no growth, -100 = all killed)
Holding throughout (settings): 10 µM unless noted

Test [1] relates to DU-145 prostate.
Test [2] relates to K-562 leukemia.
For test [3], the system named is MALME-3M melanoma.
In test [4] the test system is MDA-MB-231 breast.
The subject of test [5] is RXF 393 renal.
Test [6] concerns SF-268 CNS.
In test [7] the test system is SF-295 CNS.
Test [8] has as its system SF-539 CNS.
Test [9] has as its system UACC-257 melanoma.
Test [10] relates to M14 melanoma.
Test [11] concerns HCT-15 colon.
Test [12] relates to HT29 colon.
For test [13], the system named is SNB-75 CNS.
For test [14], the system named is SNB-19 CNS.
The subject of test [15] is U251 CNS.
Test [16] concerns PC-3 prostate.
Test [17] deals with SK-MEL-5 melanoma.
Test [18] has as its system UACC-62 melanoma.
Test [19] concerns LOX IMVI melanoma.
Test [20] has as its system SK-MEL-28 melanoma.

About 83,000 compounds went through this panel and 20% of them were active in at least one assay; those are over-represented in the sample as a whole.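 How to read the values: 0–100, growth inhibition (40 = 60% inhibited); 0, no net growth; -100 to 0, cell death (-40 = 40% of starting cells died; -100 = all dead).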 Unmarked numbers belong to inactive results. Active and inactive are the calls of the source. How the source made its calls: active means growth percent below 10; inactive means the rest.

For the molecule `O=C(NC1CCOCC1)c1ccc2c(c1)CN(c1ncc(Cc3cccc(-n4cccn4)c3)s1)CC2`, the growth in test [1] is 88.2%; in test [2] it was 58.7%; in test [3], 64.1%; in [4] it was 37.1%; in test [5], 73.7%; in test [6] it was 80.4%. Moreover, the growth in test [7] was 62.5%; in [8], 64.2%; in [9], 62.6%; in test [10], 64%; in test [11] it was 79.3%; in [12], 72.8%. The growth is 91.5% in [13]; 95.7% in test [14]; 72.6% in [15]; 58.7% in test [16]; 31.5% in test [17]; 64.5% in test [18]. Further, the figures for the growth in test [19] and in test [20] were 63.8% and 88.3%, respectively.

`N#C/C(=C\c1ccc2c(c1)OCO2)n1nnc2ccccc21`: the growth in [1] was -38% (active); in test [2], 14.2%; in test [3] it was 25.8%; in test [4], -31.9% (active); in test [5], -44.8% (active); in [6], 22.9%. Also, the growth in test [7] is -5.56% (active); in test [8] it was -61.4% (active); in [9], 64.4%; in test [10] it was 2.76% (active); in test [11], 9% (active); in [12], 11.5%. The growth in test [13] is -49.7% (active); in test [14], 19.8%; in test [15], 13%; in test [16] it was 12.5%; in test [17], 20.4%; in test [18], 20%. For the same molecule, the results for the growth in [19] and in test [20] were -11% (active) and 25.8%, respectively.

Regarding `CCC(C)NCc1ccccc1` (stereo not given), the growth in test [1] was 106%; in test [2] it was 98.1%; in test [3], 105%; in [4], 96.4%; in [5], 99.3%; in [6] it was 98.9%. Moreover, the growth in test [7] is 98.9%; in test [8] it was 102%; in [9] it was 103%; in test [10], 96.9%; in test [11] it was 107%; in [12] it was 84.9%. Moreover, the growth in [13] was 95.9%; in [14], 102%; in test [15], 102%; in test [16] it was 78.1%; in test [17] it was 106%; in [18] it was 95.3%. The values for the growth in test [19] and in test [20] were 102% and 112%, respectively.

Consider `O=S(=O)(Nc1ccsc1-c1nc(-c2ccccc2)no1)c1cc(Cl)cc(Cl)c1`, for which the growth in test [1] is 101%; in test [2], 105%; in test [3], 99.6%; in test [4] it was 102%; in test [5] it was 101%; in [6] it was 92.8%. The growth is 98.3% in test [7]; 91.4% in [8]; 85.8% in [9]; 92.1% in test [10]; 91.9% in test [11]; 98.5% in test [12]. In addition, the growth in test [13] is 73%; in [14], 98.8%; in test [15], 97.8%; in test [16], 86.7%; in test [17] it was 93.5%; in test [18] it was 83.6%. Also, the growth in test [19] is 96.5%; in [20], 88.2%.

On to `CCNCCNc1cc(-c2ccc(F)cc2)c(C#N)c2nc3ccccc3n12`, for which the growth is 46.4% in test [1]; -19.1% (active) in test [2]; -60.1% (active) in test [3]; 17.9% in test [4]; 29.7% in test [5]; 53.8% in test [6]. For the same molecule, the growth is 38.5% in test [7]; -88.4% (active) in test [8]; -76.8% (active) in test [9]; -64.1% (active) in test [10]; 23.8% in test [11]; 16.6% in [12]. The growth in [13] is 48.4%; in test [14] it was 79.3%; in [15], 17.1%; in test [16], 42.1%; in test [17] it was -62.9% (active); in test [18], 12.7%. Besides, the growth was -77.4% (active) in test [19] and -91% (active) in test [20].

On to `O=C(NC(=S)Nc1ccc(-c2nc3ccccc3[nH]2)cc1)c1ccc2ccccc2c1`, for which the growth is 18.8% in test [1]; 59.9% in [2]; -12% (active) in test [3]; -18.6% (active) in test [4]; -66.3% (active) in test [5]; 51% in test [6]. The growth in test [7] is 19.7%; in test [8], -30.8% (active); in [9], 49.2%; in test [10] it was 38%; in test [11], 29.2%; in test [12] it was 21.8%. The growth is -62.4% (active) in test [13]; 66.2% in test [14]; 13.9% in test [15]; 22.8% in test [16]; 14.7% in [17]; 34.1% in test [18]. Moreover, the growth in test [19] was -45.8% (active); in test [20] it was 40.5%.

Consider `COc1ccc(/C(C)=N/NS(=O)(=O)c2ccc(C)cc2)cc1OC`, for which the growth in [1] is 118%; in test [2], 111%; in test [3], 121%; in test [4], 113%; in test [5], 115%; in test [6] it was 106%. For the same molecule, the growth in test [7] was 98.9%; in [8], 103%; in [9] it was 104%; in test [10], 117%; in [11], 103%; in test [12] it was 109%. The growth in test [13] is 108%; in test [14], 107%; in test [15], 99.6%; in test [16], 91.6%; in test [17], 103%; in test [18], 105%. The results for the growth in test [19] and in test [20] were 93.1% and 123%, respectively.

As for `O=C(CCl)N1c2cccc3cccc(c23)N(C(=O)CCl)C1c1cn(-c2ccccc2)nc1-c1cccc([N+](=O)[O-])c1`, the growth is 98% in [1]; 33.3% in test [2]; 108% in [3]; 85.7% in test [4]; 99.9% in test [5]; 99.4% in test [6]. For the same molecule, the growth in test [7] was 103%; in [8] it was 96.5%; in test [9] it was 103%; in [10], 84.8%; in test [11] it was 85.6%; in test [12], 44.9%. The growth in test [13] is 85.1%; in test [14], 97.3%; in test [15], 85%; in [16], 97.1%; in [17] it was 98.9%; in test [18], 86.8%. Further, the growth was 26.6% in [19] and 106% in test [20].
